Source: PubChem (National Center for Advancing Translational Sciences (NCATS))
uPA generation – inhibitors of cell surface uPA generation | cell surface uPA generation assay, qHTS | Potency, µM (titrated, usually from 38.3 µM), inactives show at the top dose activity change, negative = inhibition, hits mostly inhibitors | 0.31% of 330,000 active | AID 540303; active = well fitted inhibition curve with a large enough effect; inconclusive = small, poorly fitted or top-dose-only effect; inactive = no such curve, though single readings can be large or run the other way; tested in mouse RAW 264.7 cells; note: potency is the fitted concentration of half-maximal effect; % is set by controls: 0 for no effect and ±100 for the full control effect; nearly all actives have a fitted effect of over 55% in size
S2 tox – viability counter-screen for ATXN expression inhibitors. S2 cells (HEK-293 line with an ATXN2-luciferase reporter) viability, CellTiter-Fluor protease fluorescence, 24 h. 0.49% of 400,000 active. Potency, µM (top dose mostly 56.7 µM), usual class: cytotoxic; note: potency is the fitted concentration of half-maximal effect; nearly all actives have a fitted effect of over 40% in size
ATXN2 expr inh – inhibitors of ATXN2 expression; AID 1745845; HEK-293 ATXN2-luciferase reporter, luminescence, 24 h; Potency, µM (highest dose often 57 µM), inactives show at the top dose activity change, negative = inhibition, most hits filed as inhibitors; 0.72% of 360,000 active; note: potency is the fitted concentration of half-maximal effect; % is set by controls: 0 for no effect and ±100 for the full control effect; nearly all actives have a fitted effect of over 55% in size
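qHTS (up to 57 uM final) was run with 24 h compound exposure of reporter cells at 37 °C. Each well was multiplexed: SteadyGlo luminescence measured ATXN2-luciferase expression after a fluorogenic Gly-Phe-AFC viability readout (25 uM final).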
HepG2 tox-1 – kills HepG2 cells in TGF-b inhibitor counter-screen; Potency, µM (top dose mostly 46.1 µM), for inactives: at the top dose activity change, negative = cytotoxicity, most hits filed as cytotoxic; HepG2 CAGA-GFP viability, ATP luminescence, 18 h; 0.76% of 410,000 active; note: potency is the fitted concentration of half-maximal effect
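CellTiter-Glo luminescence gave cytotoxicity after 18 hours at 37 degrees C. The cells were HepG2 CAGA-GFP in 1% FBS DMEM, stimulated with 500 pg/mL TGF-beta after compound addition. %Activity was normalised to no-cell wells (complete cell-killing) and DMSO (no toxicity), and curves were fitted and classified.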
TGFb SMAD3 inh – TGF-b pathway inhibition | HepG2 CAGA-GFP TGF-b/SMAD3 reporter, GFP fluorescence, 18 h; TGF-beta stimulated, 500 pg/mL final | 1.2% of 410,000 active | Potency, µM (doses to about 46.1 µM), for the others: at the highest dose activity, negative = inhibition, usual class: inhibitors; note: potency is the fitted concentration of half-maximal effect; % is set by controls: 0 for no effect and ±100 for the full control effect; nearly all actives have a fitted effect of over 65% in size
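HEPG2 CAGA-GFP, 1000 cells/well; 2 h settle, 37 C; cpd via pin tool; TGF-b 500 pg/mL final; 18 h, 37 C; GFP imaging ex488/em500-530; %Activity normalised to -TGF-b and +DMSO controls; CRC fit, curve class.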
Giardia killer – Giardia lamblia killing; Giardia lamblia trophozoite viability; activity change, % at 7.66 µM, hits read low; 0.15% of 340,000 active; AID 540267; in the data active = activity change below about -80%; inconclusive = between about -30% and that limit;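 note: parasites exposed to compound for two days anaerobically before the ATP read; % is set by controls: 0 for no effect and ±100 for the full control effect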
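Killing of trophozoites was scored by loss of ATP luminescence after a 48 hrs anaerobic exposure to compounds at 37 deg C, using 100 cells per well.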
TGFb confirm – TGF-b pathway inhibition, cherry-pick retest; HepG2 CAGA-GFP TGF-b reporter, GFP fluorescence, 18 h; cells stimulated with TGF-beta, 500 pg/mL; 63% of 1,600 active; Potency, µM (doses to about 46.1 µM), for the others: top-dose activity, negative = inhibition, hits mostly inhibitors; shares compounds with TGFb SMAD3 inh; note: potency is the fitted concentration of half-maximal effect; % is set by controls: 0 for no effect and ±100 for the full control effect; nearly all actives have a fitted effect of over 65% in size
HepG2 tox-2 – counter-screen for TGF-b inhibitors: cytotoxicity in HepG2 cells; shares compounds with TGFb SMAD3 inh; Potency, µM (titrated, usually from 46.1 µM), without a hit: at the highest dose activity, negative = cytotoxicity, most hits filed as inhibitors; AID 720535; HepG2 CAGA-GFP viability, ATP luminescence, 18 h; cells stimulated with TGF-beta, 500 pg/mL; 27% of 1,600 active; note: potency is the fitted concentration of half-maximal effect; % is set by controls: 0 for no effect and ±100 for the full control effect; nearly all actives have a fitted effect of over 70% in size
TGFb CCL64 inh – orthogonal confirmation of TGF-b inhibitors in CCL64 cells. AID 720536. shares compounds with TGFb SMAD3 inh. 41% of 1,600 active. Potency, µM (series often up to 46.1 µM), inactives show at the highest dose activity, negative = inhibition, hits mostly inhibitors. CCL64 CAGA-GFP reporter, TGF-b stimulated, GFP fluorescence, 18 h; note: potency is the fitted concentration of half-maximal effect; nearly all actives have a fitted effect of over 65% in size
COP TGFb inh – TGF-b inhibition validated with COP promoter; 3% of 1,600 active; HepG2 COP-GFP TGF-b reporter, GFP fluorescence, 18 h; cells stimulated by added recombinant TGF-beta; Potency, µM (top dose mostly 46.1 µM), for the others: at the highest dose activity, negative = inhibition, actives largely listed as inhibitors; shares compounds with TGFb SMAD3 inh; note: potency is the fitted concentration of half-maximal effect; nearly all actives have a fitted effect of over 70% in size
Active calls of the source: *; [ ] = dose if it differs, or a comment. This is a sample that favours compounds with a hit; in the whole collection about 2.6% have one here. Unless noted, calls come from the whole dose curve; as a rule, active = well fitted curve in the direction sought with a large enough effect; inconclusive = small, poorly fitted or top-dose-only effect, or another doubt; inactive = no such curve, though single readings can be large; an effect the other way counts as inactive or inconclusive.

What do the screens show for `COC(=O)C1CCC(=O)N1C(c1ccc(OC)cc1)c1cc(OC)c(OC)c(OC)c1` (stereo not drawn)?
uPA generation: -8%; S2 tox: inconclusive; ATXN2 expr inh: 4%; HepG2 tox-1: 2%; TGFb SMAD3 inh: 2µM*; Giardia killer: -24; TGFb confirm: inconclusive; HepG2 tox-2: -2%; TGFb CCL64 inh: 5.8µM*; COP TGFb inh: inconclusive

Results for C=CC[C@H](CC(=O)NCCO)C(=O)NC[C@H](OC(=O)[C@@H](CC=C)Cc1ccc(F)cc1)c1ccccc1 ?
uPA generation: 9%; S2 tox: inactive; ATXN2 expr inh: 10%; HepG2 tox-1: -20%; TGFb SMAD3 inh: -1%; Giardia killer: 9

What do the screens show for `COc1cccc(NC(=O)c2cccc(C(=O)Nc3cccc(OC)c3)n2)c1`?
uPA generation: -3%; S2 tox: inactive; ATXN2 expr inh: 2%; HepG2 tox-1: 20%; TGFb SMAD3 inh: 3%; Giardia killer: 10

What do the screens show for `O=C1[C@@H]2[C@H]3CC[C@H](C3)[C@@H]2C(=O)N1CCCCN1CCN(c2ncccn2)CC1`?
S2 tox: inactive; ATXN2 expr inh: -6%

Results for Cc1cc(C)cc(NC(=O)Cn2c(=O)oc3cc(S(=O)(=O)N4CCC(C)CC4)ccc32)c1 ?
uPA generation: -28%; S2 tox: inactive; ATXN2 expr inh: inconclusive; HepG2 tox-1: 7.9µM*; TGFb SMAD3 inh: 7.9µM*; Giardia killer: inconclusive; TGFb confirm: inconclusive; HepG2 tox-2: -22%; TGFb CCL64 inh: inconclusive; COP TGFb inh: 8%

How did Cc1cccc(NS(=O)(=O)c2ccc(-c3cnc(C4CC4)o3)cc2)c1C do in these assays?
uPA generation: -84%; S2 tox: inconclusive; HepG2 tox-1: -25%; TGFb SMAD3 inh: 14µM*; Giardia killer: inconclusive; TGFb confirm: 1.8µM*; HepG2 tox-2: inconclusive; TGFb CCL64 inh: 4.1µM*; COP TGFb inh: 18%

Results for CCO[C@H]1OC(C(=O)NCc2nc3ccccc3[nH]2)=C[C@@H](c2ccc(Br)cc2)[C@@H]1CCCO ?
uPA generation: 1%; S2 tox: inconclusive; ATXN2 expr inh: inconclusive; HepG2 tox-1: -13%; TGFb SMAD3 inh: -24%; Giardia killer: -18

Results for CCOC(=O)c1c(CSC(=N)N)n(-c2ccc(Br)cc2)c2cc(Br)c(OC(C)=O)cc12 ?
uPA generation: -4%; S2 tox: inactive; ATXN2 expr inh: 11%; HepG2 tox-1: -19%; TGFb SMAD3 inh: 10%; Giardia killer: 9

What do the screens show for `COC(=O)c1ccc2nc(NC(=O)CSCC(=O)OCC(=O)c3ccccc3)sc2c1`?
uPA generation: -23%; S2 tox: inactive; ATXN2 expr inh: 47%; HepG2 tox-1: 1%; TGFb SMAD3 inh: 5%; Giardia killer: 6

How did Cc1nonc1CN(C)C(=O)C1CC12CCN(C(=O)/C=C/c1cccc(Cl)c1)CC2 (stereo not drawn) do in these assays?
S2 tox: inactive

Results for COC(=O)c1ccc(CNC(=O)CSc2nnc(COc3ccccc3)n2C)o1 ?
uPA generation: 5%; S2 tox: inactive; ATXN2 expr inh: -1%; HepG2 tox-1: 3%; TGFb SMAD3 inh: inconclusive; Giardia killer: 10; TGFb confirm: -11%; HepG2 tox-2: 12%; TGFb CCL64 inh: 3%; COP TGFb inh: 8%

What do the screens show for `O=C(CSc1nc(-c2ccc(Cl)cc2)cs1)Nc1cccc([N+](=O)[O-])c1`?
uPA generation: inconclusive; S2 tox: inconclusive; HepG2 tox-1: -31%; TGFb SMAD3 inh: 10µM*; Giardia killer: -15; TGFb confirm: inconclusive; HepG2 tox-2: inconclusive; TGFb CCL64 inh: -5%; COP TGFb inh: 59%

Results for CC(=O)n1nc(-c2ccncc2)nc1SCC(=O)Nc1cccc(Cl)c1 ?
uPA generation: 1%; S2 tox: inactive; ATXN2 expr inh: -17%; HepG2 tox-1: 5%; TGFb SMAD3 inh: 4µM*; Giardia killer: -11; TGFb confirm: 3.7µM*; HepG2 tox-2: -13%; TGFb CCL64 inh: 7.3µM*; COP TGFb inh: 19%

Results for O=C(Cc1ccc(OCCCc2ccccc2)cc1)NO ?
HepG2 tox-1: -23%; TGFb SMAD3 inh: 5%

How did CC(C)CC(COCc1cccc(Cl)c1)N1CCN(C(=O)c2ccc(C(F)(F)F)cc2)CCC1=O (stereo not drawn) do in these assays?
uPA generation: -8%; ATXN2 expr inh: -4%; HepG2 tox-1: -27%; TGFb SMAD3 inh: 10µM*; Giardia killer: 15; TGFb confirm: 18µM*; HepG2 tox-2: -11%; TGFb CCL64 inh: inconclusive; COP TGFb inh: -1%

What do the screens show for `CCOc1ccc(NCc2cccn2-c2nnc(N3CCC(C(=O)NCCc4ccc(OC)c(OC)c4)CC3)s2)cc1`?
HepG2 tox-1: -30%

How did COc1cccc2c1-c1c(O)cccc1C2=O do in these assays?
uPA generation: -23%; S2 tox: inactive; HepG2 tox-1: -1%; TGFb SMAD3 inh: 15%; Giardia killer: -10

What do the screens show for `O=C1CCCN1CCCNc1nc(NCc2ccccc2)nc2ccsc12`?
S2 tox: inactive; ATXN2 expr inh: -9%; HepG2 tox-1: -37%; TGFb SMAD3 inh: 3.2µM*; TGFb confirm: 2.9µM*; HepG2 tox-2: 7.3µM*; TGFb CCL64 inh: 5.2µM*; COP TGFb inh: 48%

How did COc1cc(C(=O)N/N=C(\C)c2ccccn2)cc(OC)c1OC do in these assays?
uPA generation: -2%; S2 tox: inactive; ATXN2 expr inh: -13%; HepG2 tox-1: -2%; TGFb SMAD3 inh: 1.3µM*; Giardia killer: -9; TGFb confirm: 7.3µM*; HepG2 tox-2: -17%; TGFb CCL64 inh: 3.7µM*; COP TGFb inh: -11%
